From PubChem BioAssay (Tox21)
Records with an inconclusive call do not appear. The source made the active and inactive calls. Unless noted, the call rests on the fitted dose curve.

Experiments:
[1] = Nuclear factor erythroid 2-related factor 2/antioxidant responsive element (Nrf2/ARE) small molecule agonists: qHTS cell viability counter screen in human keratinocytes (AID 1919968; active means well fitted curve in the direction sought with a large enough effect in the repeat runs; an effect the other way counts as inactive or inconclusive; further: nearly all actives have a fitted effect of over 55% in size)
How it was run: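 KeratinoSens cells (HaCaT keratinocytes stably carrying an ARE-luciferase reporter) were seeded at 1,500 cells/well and rested 5 h at 37 C/5% CO2. They were then exposed to compounds in DMSO for 23 h. Viability was read by CellTiter-Fluor fluorescence after 1 h.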

[2] = Nuclear factor erythroid 2-related factor 2/antioxidant responsive element (Nrf2/ARE) small molecule agonists: luciferase reporter gene qHTS assay in human keratinocytes (AID 1919969); further: nearly all actives have a fitted effect of over 35% in size
[3] = molecular target: Gonadotropin-releasing hormone receptor (Homo sapiens) (UniProt P30968); assay: Human gonadotropin-releasing hormone receptor (GnRHR) small molecule agonists, calcium flux assay in GnRHR-HEK293 cells (AID 1920063); further: nearly all actives have a fitted effect of over 35% in size
Sequence of Gonadotropin-releasing hormone receptor (Homo sapiens) (P30968 whole entry, looked up): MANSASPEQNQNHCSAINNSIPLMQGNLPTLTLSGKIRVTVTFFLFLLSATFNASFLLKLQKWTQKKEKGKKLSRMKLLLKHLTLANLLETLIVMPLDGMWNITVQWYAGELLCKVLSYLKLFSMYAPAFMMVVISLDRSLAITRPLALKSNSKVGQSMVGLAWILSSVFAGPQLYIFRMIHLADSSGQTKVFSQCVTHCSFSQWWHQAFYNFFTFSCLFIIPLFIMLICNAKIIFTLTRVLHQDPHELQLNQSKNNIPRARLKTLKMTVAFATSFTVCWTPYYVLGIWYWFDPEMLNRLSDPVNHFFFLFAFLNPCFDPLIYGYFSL
How it was run: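 HEK293 cells stably expressing human GnRHR were plated 18 h at 37 °C, loaded with calcium dye 1 h at 37 °C, then given compound in agonist mode; fluorescence (Ex/Em 480/540) read kinetically for 3 min at 1 s intervals.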

[4] = molecular target: KiSS-1 receptor (Homo sapiens) (UniProt Q969F8); assay: Human kisspeptin (KISS1R) small molecule agonists, calcium flux assay in KISS1R-HEK293 cells (AID 1920064; active means well fitted curve in the direction sought with a large enough effect in the repeat runs; an effect the other way counts as inactive or inconclusive)
Sequence of KiSS-1 receptor (Homo sapiens) (Q969F8 whole entry, looked up): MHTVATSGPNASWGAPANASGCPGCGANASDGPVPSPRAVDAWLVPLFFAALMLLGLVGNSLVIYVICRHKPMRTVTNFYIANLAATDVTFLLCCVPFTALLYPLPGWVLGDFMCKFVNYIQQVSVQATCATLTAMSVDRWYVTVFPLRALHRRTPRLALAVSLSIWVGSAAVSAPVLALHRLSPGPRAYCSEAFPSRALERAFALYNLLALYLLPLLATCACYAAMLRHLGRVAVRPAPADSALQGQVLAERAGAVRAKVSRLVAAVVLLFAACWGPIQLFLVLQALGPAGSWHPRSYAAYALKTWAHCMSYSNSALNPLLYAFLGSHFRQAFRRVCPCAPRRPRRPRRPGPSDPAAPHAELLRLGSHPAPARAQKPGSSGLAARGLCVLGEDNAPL
How it was run: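 HEK293 cells stably expressing human KISS1R were plated 18 h at 37 °C, loaded with calcium dye for 1 h at 37 °C, then given compound by pin tool. Fluorescence (Ex/Em 480/540) was read kinetically for 3 min.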

[5] = G protein-coupled receptor (GPCR) small molecule agonists, calcium flux assay: HEK293 wild type cell line counter screen (AID 1920065)
How it was run: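 Cells were plated and cultured 18 h at 37 C/5% CO2, then loaded with calcium dye for 1 h at 37 C. Compounds in DMSO were pin-transferred in agonist mode, and fluorescence (Ex/Em 480/540) was read kinetically for 3 min at 1 s intervals.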

[6] = p53 small molecule agonists, cell-based qHTS assay with human liver microsomes (AID 1963577);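 further: p53 response element beta-lactamase reporter cells with liver microsomes plus NADPH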
How it was run: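 Metabolically competent format: test substances, human liver microsomes and NADPH (both 0.5 mg/mL final) incubated with p53RE-bla cells 16 h at 37 C. Beta-lactamase reporter signal then quantified by fluorescence.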

[7] = p53 small molecule agonists, cell-based qHTS assay with rat liver microsomes (AID 1963578)
How it was run: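 Each plate received p53RE-bla cells, then compound, then rat liver microsomes and NADPH (both 0.5 mg/mL final). Plates were held 16 h at 37 C, and beta-lactamase activity was detected with LiveBLAzer over 2 h.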

[8] = p53 small molecule agonists, cell-based qHTS assay with human liver microsomes: qHTS cell viability counter screen (AID 1963579); further: nearly all actives have a fitted effect of over 45% in size
How it was run: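 Tox21 library compounds, delivered from DMSO stocks, were tested on p53RE-bla cells together with 0.5 mg/mL human liver microsomes and 0.5 mg/mL NADPH (final) over 16 h at 37 C; CellTiter-Glo luminescence served as the cytotoxicity measure.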

[9] = p53 small molecule agonists, cell-based qHTS assay with rat liver microsomes: qHTS cell viability counter screen (AID 1963580); further: nearly all actives have a fitted effect of over 45% in size
How it was run: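 Intracellular ATP, by CellTiter-Glo luminescence, defines viability. HCT-116 p53RE-bla cells, 4,000 per well, were compound-treated in the presence of rat liver microsomes and NADPH for 16 h at 37 C.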

[10] = p53 small molecule agonists, cell-based qHTS assay: qHTS cell viability counter screen (AID 1963581); further: nearly all actives have a fitted effect of over 45% in size
How it was run: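 p53RE-bla HCT-116 cells were exposed to compounds for 16 h at 37 C; after the beta-lactamase FRET read in the same wells, CellTiter-Glo was added and luminescence (intracellular ATP) read after 30 min at room temperature.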

[11] = p53 small molecule agonists, cell-based qHTS assay (AID 1963582; active means well fitted activation curve with a large enough effect in the signal ratio in the repeat runs, not every such curve was filed as active; the % refers to the signal ratio)
How it was run: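 p53RE-bla beta-lactamase reporter cells rested 5 h at 37 C/5% CO2, then received compounds in DMSO by pin transfer and were incubated 16 h at 37 C. LiveBLAzer B/G FRET substrate was loaded for 2 h at room temperature before fluorescence reading.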

[12] = molecular target: 5-hydroxytryptamine receptor 2A (Homo sapiens) (UniProt P28223); assay: 5-hydroxytryptamine receptor 2A (HTR2A) small molecule antagonists, cell-based qHTS assay (AID 1963586); further: nearly all actives have a fitted effect of over 45% in size
Sequence of 5-hydroxytryptamine receptor 2A (Homo sapiens) (P28223 whole entry, looked up): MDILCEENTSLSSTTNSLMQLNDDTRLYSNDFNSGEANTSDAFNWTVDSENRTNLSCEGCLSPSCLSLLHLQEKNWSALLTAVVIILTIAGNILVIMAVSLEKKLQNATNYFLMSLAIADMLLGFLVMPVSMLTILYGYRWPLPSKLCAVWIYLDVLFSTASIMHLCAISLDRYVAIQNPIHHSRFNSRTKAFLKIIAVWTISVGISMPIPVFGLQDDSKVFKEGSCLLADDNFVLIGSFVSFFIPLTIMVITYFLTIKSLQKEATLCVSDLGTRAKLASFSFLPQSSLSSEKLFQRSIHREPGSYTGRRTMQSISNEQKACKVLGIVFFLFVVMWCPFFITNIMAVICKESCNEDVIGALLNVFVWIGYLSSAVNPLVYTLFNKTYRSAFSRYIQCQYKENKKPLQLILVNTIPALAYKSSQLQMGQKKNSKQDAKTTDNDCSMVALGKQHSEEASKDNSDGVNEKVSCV
How it was run: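 Antagonist-mode intracellular calcium assay: DOI (4 nM) added after 5 min compound pre-incubation at room temperature to dye-loaded HTR2A-CHO cells. Fluorescence followed for 3 min, sampled every second.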

[13] = molecular target: 5-hydroxytryptamine receptor 2A (Homo sapiens) (UniProt P28223); assay: 5-hydroxytryptamine receptor 2A (HTR2A) small molecule agonists, cell-based qHTS assay (AID 1963587); further: nearly all actives have a fitted effect of over 30% in size
How it was run: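 Kinetic calcium-flux fluorescence (2 min, 1 sec intervals) after compound addition in agonist mode. HTR2A-CHO cells were cultured 18 h, then dye-loaded 1 h at 37 C.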

[14] = molecular target: Muscarinic acetylcholine receptor M1 (Homo sapiens) (UniProt P11229); assay: Cholinergic receptor muscarinic 1 (CHRM1) small molecule antagonists, cell-based qHTS assay (AID 1963588); further: nearly all actives have a fitted effect of over 40% in size
Sequence of Muscarinic acetylcholine receptor M1 (Homo sapiens) (P11229 whole entry, looked up): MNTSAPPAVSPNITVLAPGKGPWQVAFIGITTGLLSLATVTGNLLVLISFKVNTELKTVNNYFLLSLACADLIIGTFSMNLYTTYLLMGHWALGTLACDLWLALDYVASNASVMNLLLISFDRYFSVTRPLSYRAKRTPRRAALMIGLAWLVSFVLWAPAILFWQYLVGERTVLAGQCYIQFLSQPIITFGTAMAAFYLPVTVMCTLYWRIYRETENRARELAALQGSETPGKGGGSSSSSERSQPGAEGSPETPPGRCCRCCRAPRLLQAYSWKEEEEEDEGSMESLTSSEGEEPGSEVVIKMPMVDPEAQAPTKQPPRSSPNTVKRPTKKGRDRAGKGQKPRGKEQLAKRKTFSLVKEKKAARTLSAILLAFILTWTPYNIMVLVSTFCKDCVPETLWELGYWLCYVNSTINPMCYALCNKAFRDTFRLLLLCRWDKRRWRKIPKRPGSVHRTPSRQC
How it was run: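 CHRM1-CHO calcium-flux assay, antagonist mode. Cells were seeded 18 h, dye-loaded 1 h at 37 C and given compound for 5 min at RT, then acetylcholine was added at 50nM. FDSS fluorescence was read 3 min; 15 concentrations, three runs.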

[15] = molecular target: Muscarinic acetylcholine receptor M1 (Homo sapiens) (UniProt P11229); assay: Cholinergic receptor muscarinic 1 (CHRM1) small molecule agonists, cell-based qHTS assay (AID 1963589); further: nearly all actives have a fitted effect of over 35% in size
How it was run: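 CHO cells stably expressing human CHRM1, seeded 18 h at 37 C/5% CO2, dye-loaded 1 h at 37 C, then given compound in agonist mode; intracellular calcium fluorescence read kinetically at 1 s intervals. Fifteen concentrations, three independent runs.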

[16] = cAMP Responsive Elements (CRE) small molecule agonists, cell-based qHTS assay (AID 1963590)
How it was run: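 CRE-bla HEK 293T cells in DMEM with 10% dialyzed FBS, NEAA, pyruvate and 25 mM HEPES were plated 18 h at 37 C/5% CO2, then exposed to compounds in DMSO for 3 h before LiveBLAzer B/G FRET substrate addition.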

[17] = molecular target: Beta-2 adrenergic receptor (Homo sapiens) (UniProt P07550); assay: Adrenergic beta2 receptor (ADRB2) small molecule antagonists, cell-based qHTS assay (AID 1963592); further: series mostly up to about 92 µM; nearly all actives have a fitted effect of over 50% in size
Sequence of Beta-2 adrenergic receptor (Homo sapiens) (P07550 whole entry, looked up): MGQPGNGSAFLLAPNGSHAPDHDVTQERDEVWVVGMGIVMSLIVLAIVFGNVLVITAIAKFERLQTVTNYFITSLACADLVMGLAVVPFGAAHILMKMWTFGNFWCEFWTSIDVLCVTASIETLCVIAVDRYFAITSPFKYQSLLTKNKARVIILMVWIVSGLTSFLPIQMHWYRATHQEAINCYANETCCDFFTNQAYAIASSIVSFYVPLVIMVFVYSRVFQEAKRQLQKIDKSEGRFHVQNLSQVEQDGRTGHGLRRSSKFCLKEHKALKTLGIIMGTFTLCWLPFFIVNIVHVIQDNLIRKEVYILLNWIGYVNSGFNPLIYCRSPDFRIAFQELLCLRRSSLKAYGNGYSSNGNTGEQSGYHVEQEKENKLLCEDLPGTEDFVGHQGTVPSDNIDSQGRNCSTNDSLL
How it was run: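 Cells (CHO, stable ADRB2 overexpression) incubated 18-20hr at 37C; compounds added from DMSO; agonist mix (1nM isoproterenol, 100uM IBMX, 25uM Ro-20-1724) added; 0.5hr RT; d2-cAMP and anti-cAMP-cryptate added; 1hr RT; 665/615 nm read.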

[18] = molecular target: D(2) dopamine receptor (Homo sapiens) (UniProt P14416); assay: Dopamine D2 receptor (DRD2) small molecule agonists, cell-based qHTS assay (AID 1963594); further: nearly all actives have a fitted effect of over 35% in size
Sequence of D(2) dopamine receptor (Homo sapiens) (P14416 whole entry, looked up): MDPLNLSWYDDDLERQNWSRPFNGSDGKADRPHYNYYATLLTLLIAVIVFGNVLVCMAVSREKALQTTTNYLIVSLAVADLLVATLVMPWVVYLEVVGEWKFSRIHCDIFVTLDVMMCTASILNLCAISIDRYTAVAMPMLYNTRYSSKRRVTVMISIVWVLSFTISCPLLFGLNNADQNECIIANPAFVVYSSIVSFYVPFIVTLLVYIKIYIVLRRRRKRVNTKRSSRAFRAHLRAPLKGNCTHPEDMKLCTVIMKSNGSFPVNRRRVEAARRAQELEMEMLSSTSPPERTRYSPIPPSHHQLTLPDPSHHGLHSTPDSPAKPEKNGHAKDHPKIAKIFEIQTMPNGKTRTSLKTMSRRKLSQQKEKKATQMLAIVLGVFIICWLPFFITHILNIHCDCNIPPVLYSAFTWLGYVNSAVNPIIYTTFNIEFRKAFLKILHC
How it was run: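 cAMP accumulation in DRD2-HEK293 cells measured by HTRF after 1 h detection; compounds added 10 min before NKH477 (200nM […]) forskolin-analogue stimulation, 30 min at room temperature, with Ro20-1724 present at 0.1 mM final.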

[19] = molecular target: D(2) dopamine receptor (Homo sapiens) (UniProt P14416); assay: Dopamine D2 receptor (DRD2) small molecule antagonists, cell-based qHTS assay (AID 1963595; active means well fitted inhibition curve with a large enough effect in the signal ratio in the repeat runs, with a control signal flat; the % refers to the signal ratio)
How it was run: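 DRD2-HEK293; 0.1 mM Ro20-1724; cpd 10 min RT; NKH477 200 nM + quinpirole 12 nM, 30 min RT; HTRF cAMP (cAMP-d2/anti-cAMP cryptate), 665/620 nm ratio after 1 h.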

[20] = cAMP Responsive Elements (CRE) small molecule antagonists, cell-based qHTS assay (AID 1963591; active means well fitted inhibition curve with a large enough effect in the signal ratio in the repeat runs, not every such curve was filed as active; the % refers to the signal ratio)
How it was run: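 CRE-bla HEK293T cells were plated 18 h at 37 °C/5% CO2, pinned with compound in DMSO, then stimulated with NKH477 at 0.25 uM final for 3 h. LiveBLAzer B/G FRET substrate was added and plates incubated 2 h at room temperature.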

Measured: Potency

Cc1ccc2sc3cccc(C)c3c2c1
not listed: [20]
inactive: all other assays above

OC1CCC(C2CCCCC2)CC1 (configuration not stated)
not listed: [17]
inactive: all other assays above

CCCCCCOC(=O)CCCCC(=O)OCCCCCC
not listed: [17]
inactive: all other assays above

COC(=O)c1ccc(I)cc1S(=O)(=O)NC(=O)Nc1nc(C)nc(OC)n1
not listed: [20]
inactive: all other assays above

COc1ccc2nc(SCc3ncc(C)c(OC)c3C)[nH]c2c1
not listed: [20]
inactive: all other assays above

C=C(C)C(=O)OCCN(C)C
not listed: [20]
inactive: all other assays above

CS(=O)(=O)c1ccc([C@@H](C[C@H]2CCC(=O)C2)C(=O)Nc2cnccn2)cc1Cl
not listed: [16] | [20]
inactive: all other assays above
